Measurements as given in PubChem BioAssay (NCATS).
Unmarked numbers belong to inactive results. The rule behind the calls is not given here.

Test system: HIV-1 nucleocapsid protein NCp7 (binding to TG oligonucleotide)
Experiment: HIV Nucleocapsid (AID 346);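 note: potency is for inhibitors that block NC binding and lower polarization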
Conditions: HIV-1 NC / fluorescein-TGTGTGTG probe, fluorescence polarization
In short: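 Fluorescence polarization readout: labelled TG4xF oligo (10 nM) with 100 nM nucleocapsid protein, high-salt (250mM NaCl) Hepes pH 7.5 buffer containing zinc and fresh reducing agents. Compounds added by pin tool; incubation 1 hr, room temperature.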
Potency is the fitted concentration of half-maximal effect.

Structure (SMILES)	Potency [µM]
COc1ccccc1-c1cncnc1Nc1ccccc1	> 20
O=C(c1cccc(F)c1)N1CCC2(CCCN(c3ccccn3)C2)CC1	> 20
CS(=O)(=O)N1CCC2(CC1)CN(c1ccncc1)C2	> 4
CN(C)c1ncnc2ccc(-c3ccoc3)cc12	> 20
O=c1c(-c2ccc(Cl)cc2)nc2cnc(N3CCNCC3)nc2n1Cc1ccc(F)cc1	> 20
COc1ccccc1CNc1ccnc(-c2ccc3c(c2)OCO3)n1	> 20
COc1ccccc1CNc1cc(-c2cccc(C#N)c2)ncn1	> 20
COc1ccccc1-c1nccc(NC2CCNCC2)n1	> 20
COc1ccccc1CNc1ncncc1-c1cccnc1	> 20
COc1cccc(-c2nc(NC3CC3)c3ccccc3n2)c1	> 20
COCCn1c(=O)c(-c2ccc(OC)cc2)nc2cnc(Nc3ccccc3)nc21	> 20
O=C(Nc1cccc(F)c1)N1CCC2(CC1)CCN(C(=O)c1cccc(F)c1)CC2	> 20
COc1ccc2[nH]cc(CCNc3cc(-c4ccccc4C(F)(F)F)ncn3)c2c1	> 20
COCC(=O)N1CCC2(CC1)CN(C(=O)Nc1cccc(C#N)c1)C2	> 20
CS(=O)(=O)Nc1cccc(-c2nc(Nc3ccc(F)cc3)c3ccccc3n2)c1	> 20
COc1ccccc1CNc1ccnc(-c2ccc(N(C)C)cc2)n1	> 20
Cc1cnc(CNc2ncncc2-c2ccccc2Cl)cn1	> 20
N#Cc1ccc(CN2CC[C@@]3(CCCN(S(=O)(=O)c4ccccc4)C3)C2)cc1	> 20
COc1ccc2[nH]cc(CCNc3nc(-c4c(C)noc4C)nc4ccccc34)c2c1	> 20
COc1ccc(-c2nc3cnc(N4CCNCC4)nc3n(C3CC3)c2=O)cc1	> 20

Structure (SMILES)	Potency [µM]
O=C(Nc1ccccc1)N1CC[C@@]2(CCCN(C(=O)c3cnccn3)C2)C1	> 20
COc1cccc(Cn2c(=O)c(-c3cccc(Cl)c3)nc3cncnc32)c1	> 20
Cn1cccc1C(=O)N1CCC2(CC1)CN(C(=O)Nc1ccccc1)C2	> 20
CCNc1ncc2nc(-c3ccc(OC)cc3)c(=O)n(CCC#N)c2n1	> 20
O=S(=O)(c1ccccc1)N1CCC[C@@]2(CCN(Cc3cc(C(F)(F)F)cc(C(F)(F)F)c3)C2)C1	> 20
O=c1c(-c2cccs2)nc2cnc(N3CCNCC3)nc2n1Cc1cccs1	> 20
CN(Cc1ccco1)c1ncncc1-c1cccc(C#N)c1	> 20
O=C(Nc1ccccc1)N1CCCC2(CCN(S(=O)(=O)c3ccccc3)CC2)C1	> 20
COC(=O)N1CCC2(CCCN(c3cccc(-c4ccccc4)c3)C2)CC1	> 20
Cc1noc(C)c1-c1nccc(N(C)C)n1	> 20
CCNc1ncc2nc(-c3cc(F)cc(F)c3)c(=O)n(-c3ccccc3)c2n1	> 4
O=C(c1ccncc1)N1CCC[C@@]2(CCN(Cc3ccncc3)C2)C1	> 20
COc1cccc(Nc2ncc3nc(CCc4ccccc4)c(=O)n(C4CC4)c3n2)c1	> 4
O=S(=O)(c1ccccc1)N1CCC2(CCCN(c3ncccn3)C2)CC1	> 20
COc1ccc(CNc2ccnc(-c3ccccc3Cl)n2)c(OC)c1	> 20
CS(=O)(=O)N1CCC2(CCCN(Cc3cc(C(F)(F)F)cc(C(F)(F)F)c3)C2)CC1	> 20
COc1ccc(NC(=O)N2CC3(CCN(C(=O)c4ccc(OC)cc4)CC3)C2)cc1	> 20
COCC(=O)N1CCC2(CC1)CCN(c1ccncc1)CC2	> 20
COc1cccc(-c2cc(NCc3cnc(C)cn3)ncn2)c1	> 20
N#CCCn1c(=O)c(-c2ccccc2)nc2cnc(OCc3ccccc3)nc21	> 20
